From PubChem BioAssay (NCI)
This is part of a sample that, as a whole, favours compounds with a hit. Of some 83,000 tested, about 20% had one in any assay.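 Testing used 96-well plates and a 48-hour single-concentration exposure. Example: -40 means 40% of the starting cells died.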 A number with no mark means an inactive call. The source made the active and inactive calls. Rule for the calls: active = growth percent below 10; inactive = the rest.

Legend:
Assay in all cases: NCI-60 one-dose screen, 48 h (100 = growth as untreated, 0 = no growth, -100 = all killed)
Conditions in all cases: 10 µM unless noted
[1] = system: NCI-H23 lung
[2] = system: NCI-H226 lung
[3] = system: NCI-H322M lung
[4] = system: HOP-62 NSCLC
[5] = system: NCI-H460 lung
[6] = system: NCI-H522 lung
[7] = system: A549/ATCC NSCLC
[8] = system: 786-0 renal
[9] = system: COLO 205 colon
[10] = system: DU-145 prostate
[11] = system: K-562 leukemia
[12] = system: MALME-3M melanoma
[13] = system: MDA-MB-231 breast
[14] = system: RXF 393 renal
[15] = system: SF-268 CNS
[16] = system: SF-295 CNS
[17] = system: SF-539 CNS
[18] = system: UACC-257 melanoma
[19] = system: M14 melanoma
[20] = system: HOP-92 NSCLC

| SMILES | growth [1] | growth [2] | growth [3] | growth [4] | growth [5] | growth [6] | growth [7] | growth [8] | growth [9] | growth [10] | growth [11] | growth [12] | growth [13] | growth [14] | growth [15] | growth [16] | growth [17] | growth [18] | growth [19] | growth [20] |
| --- | --- | --- | --- | --- | --- | --- | --- | --- | --- | --- | --- | --- | --- | --- | --- | --- | --- | --- | --- | --- |
| Cc1cc(=O)oc2cc(OCC(O)CNN3C(=O)c4cccc5c(N6CCN(C)CC6)ccc(c45)C3=O)ccc12 (stereo unspecified) | 98.4% | 102% | 101% | 99.8% | 99.4% | 98.2% | 99.8% | 97.8% | 87.7% | 96.6% | 80.4% | 14.5% | 89.3% | 82.3% | 91.4% | 108% | 81.2% | 72.9% | 89.7% |  |
| Cc1cccc(/C=C/c2ccc(NC(=S)NCCCCN(C)C)cc2)c1 | -99.7% (active) | -72.1% (active) | -91.1% (active) | -67.4% (active) | -85.5% (active) | -73.7% (active) | -57.9% (active) | -57.4% (active) | -69.5% (active) | -82.7% (active) | 3.99% (active) | -96.1% (active) | -94.4% (active) | -91.8% (active) | -52.4% (active) | -95.6% (active) | -86.4% (active) | -65.4% (active) | -64.4% (active) | -57.2% (active) |
| Cc1ccc(C(=O)Nc2cc(-n3ccnc3C)cc(C(F)(F)F)c2)cc1C#Cc1cnc2cccnn12 | -26.1% (active) | -33.1% (active) | 21% | -7.58% (active) | 5.86% (active) | -29.1% (active) | 11.3% | 6.68% (active) | -19.9% (active) | 18.6% | -3.69% (active) | -35.6% (active) | -37.5% (active) | -54.6% (active) | 25.7% | -60.9% (active) | -81.8% (active) | 3.43% (active) | -20% (active) | -31.5% (active) |
| N#Cc1ccc(C(=O)CSc2nc3c(c(Nc4ccc(S(N)(=O)=O)cc4)n2)CCC3)cc1 | -0.896% (active) | 54.1% | 75.3% | 1.39% (active) | 39.6% | 44.6% | 50% | -22.3% (active) | 87.2% | 51.1% | 55.2% | 48.8% | -14.3% (active) | -18.1% (active) | 38.3% | 80.4% | 16.2% | 102% | 78.1% |  |
| O=C1c2cccc3c(N4CCN(Cc5ccccc5)CC4)ccc(c23)C(=O)N1c1cccc(-c2nn(-c3ccccc3)cc2-c2nc3ccccc3s2)c1 | 96% | 82% | 101% | 123% | 110% | 104% | 113% | 101% | 119% | 119% | 97.4% | 98.5% | 105% | 99.8% | 108% | 107% | 97% | 124% | 97.8% |  |
| O=C1c2cccc3c(N4CCN(c5ccccc5)CC4)ccc(c23)C(=O)N1c1cccc(-c2nn(-c3ccccc3)cc2-c2nc3ccccc3s2)c1 | 88.5% | 82% | 97% | 110% | 110% | 108% | 113% | 102% | 110% | 108% | 91.1% | 88.8% | 95.1% | 106% | 101% | 103% | 95.1% | 113% | 104% |  |
| COc1ccc(-c2cc(C)nc3[nH]c(=O)sc23)cc1 | 74.3% | 36.3% | 68.4% | 44.9% | 52.4% | 61.8% | 52.8% | 0.453% (active) | 119% | 67.3% | 62.5% | 95.2% | 34.6% | 57% | 69.4% | 45.7% | 49.5% | 95.3% | 98.5% |  |
| Cc1ccc(C(=O)C[n+]2cccc3c4ccccc4ccc32)cc1 | 27.4% | 36.3% | 43.3% | 36.1% | 4.31% (active) | 22.1% | 23.8% | 34.4% | 5.75% (active) | 35.7% | 8.04% (active) | 10.4% | 24.2% | 5.94% (active) | 42.8% | 23.4% | 25.5% | 5.16% (active) | 17.6% |  |
| O=C(CSc1nc2c(c(=O)[nH]1)CCCC2)Nc1ccccc1C(=O)O | 99.9% | 101% | 102% | 104% | 120% | 83.8% | 103% | 103% | 124% | 110% | 95.8% | 96.7% | 109% | 108% | 106% | 100% | 97.9% | 109% | 108% |  |
| CC[C@@]12CC(C(=O)OC)=C3Nc4cc5c(cc4[C@@]34CCN(C[C@H]3O[C@H]31)[C@@H]24)[C@@H]1[C@H](O5)[C@@H](O)[C@@]2(CC)CC(C(=O)OC)=C3Nc4cc(O)ccc4[C@@]34CCN1[C@@H]24 | -53.9% (active) | -50.9% (active) | -43% (active) | -54.4% (active) | -26.6% (active) | -44.9% (active) | 4.31% (active) | -89.3% (active) | -61.5% (active) | 7.47% (active) | -8.19% (active) | -39.6% (active) | -70.4% (active) | -98.4% (active) | 10.3% | -63% (active) | -53.1% (active) | -23.5% (active) | -61.4% (active) | -27.3% (active) |
| COc1cc2cc(C(=O)N3C[C@@H](CCl)c4c3cc(OC(=O)N(CCC(=O)N3CCN(C)CC3)C3CCCCC3)c3ccccc43)[nH]c2c(OC)c1OC | -86.8% (active) | -11.1% (active) | -28.6% (active) | -55.7% (active) | -73.1% (active) | -82% (active) | -24.1% (active) | -96% (active) | -66.7% (active) | -73.5% (active) | -20.6% (active) | -97.6% (active) | -61.4% (active) | -93.3% (active) | -41.5% (active) | -68.3% (active) | -93% (active) | -78.6% (active) | -84.5% (active) |  |
| CS(=O)(=O)c1ccc(-n2nc(C(=O)NCc3ccccc3)cc2-c2ccc(Cl)cc2)cc1 | 89.9% | 85% | 88.1% | 106% |  | 58.7% | 70% | 71% | 107% | 91.4% | 49.4% | 112% | 96.3% | 94.9% | 82.2% | 73.6% | 99.4% | 98.9% | 93.9% | 88.1% |
| NC(=Nc1ccc(OCCCCCCCCn2cnnn2)cc1)c1ccccc1 | 10.8% | 21.3% | 57% | 18.6% |  |  | 23.7% | 34.5% |  |  | 15.4% | 46.3% | 11.8% |  | 38.8% |  |  | 49.7% | 18.1% | 82.5% |
| COc1ccc2[nH]c(O)c(N=Nc3nc(-c4ccc(C#N)cc4)cs3)c2c1 | 55.9% | 98.4% | 83.9% | 77.5% |  | 65.4% | 51.8% | -73.4% (active) | 86% | 52.9% | 67.7% | 15.1% | 59.7% | 38% | 82.6% | 68.8% | 48.9% | 70.6% | 82.3% | 25.1% |
| COC(=O)c1c(C(=O)OC)c2c3ccccc3c3ccccc3n2c1C(=O)C(F)(F)F | 89.1% | 80% | 101% | 107% |  | 96.4% | 111% | 102% | 108% | 106% | 97.2% | 104% | 81.6% | 101% | 101% | 94.3% | 95.2% | 111% | 97% | 97.2% |
| Cc1ccc(C(C(=O)NC2CCCCC2)N(Cc2ccccc2Cl)C(=O)c2ccc(CN3CCOCC3)o2)o1 (stereo unspecified) | 93.8% | 101% | 105% | 107% |  | 78.7% | 98.5% | 82.8% | 121% | 101% | 81.6% | 109% | 85.5% | 93.4% | 83.5% | 91.8% | 99.4% | 103% | 98.6% | 91.3% |
